Screens deposited in PubChem by Johns Hopkins Ion Channel Center.
Sampled rows, rich in hits. Any-hit rate of the full collection: about 1.6%.
KCNQ2 block: blocks the rat KCNQ2 potassium channel; O88943; CHO-K1 KCNQ2, FluxOR thallium flux, 20 min; active compounds read low; B-score at 10 µM; 310,000 tested, 1.1% active; AID 2156;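 active = fluorescence ratio B-score at most minus 3 library SDs, with starting brightness B-score within 2 library SDs, cut at about -5.5 in these data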
KCNQ2 pot: potentiators of rat KCNQ2 potassium channel; AID 2239; B-score at 10 µM; CHO-K1 KCNQ2, FluxOR thallium flux fluorescence; active compounds read high; O88943; 310,000 tested, 0.54% active;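 active = fluorescence ratio B-score at least 3 SD of library B-scores, with initial fluorescence B-score within 3 of them, cut at about 5.3 in these data; same plate scores as AID 2156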;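 also: B-score of peak minus minimum over baseline fluorescence ratio after K+ and Tl+ stimulus; positive B-score means potentiation of KCNQ2 with more thallium influx and brighter signal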
Kir21 confirm: confirmation of mouse Kir2.1 potassium channel inhibitors; shares compounds with KCNQ2 pot; Kir2.1-expressing cells, FluxOR thallium flux fluorescence; active compounds read low; Tl flux remaining, % of negative control (active compounds read low), % at 10 µM; 2,300 tested, 41% active; AID 2032;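 active = Primary-screen hit whose thallium flux fell at least 3 control SD below untreated wells in both duplicates, with normal baseline fluorescence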
HEK293 ctr: alters thallium flux in parental HEK293 cells, Kir2.1 counter-screen; shares compounds with KCNQ2 pot; FluxOR thallium flux fluorescence; 0% = unstimulated blank wells; FluxOR signal as % of negative control (100 = no effect), % at 10 µM; 2,300 tested, 19% active; AID 2105;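 active = dye signal at least 3 control SD above or below untreated wells in both duplicates, raw fluorescence within 3, either direction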;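 also: percent is based on the flux ratio of peak minus minimum fluorescence over baseline F0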
CHO-K1 ctr: parental CHO-K1 activity in KCNQ2 potentiator counter-screen. shares compounds with KCNQ2 pot. parental CHO-K1 cells, FluxOR thallium flux fluorescence; zero = vehicle mean+3SD, 100% = vehicle-minus-blank window. activity increase over 3SD of controls, % at 10 µM. 1,200 tested, 43% active. AID 2282;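 active = signal rise of at least 3 SD above the untreated control mean, in both duplicate wells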;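 also: counter screen of KCNQ2 potentiator hits so any rise reflects channel-independent effects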
KCNQ1 sel pot: human KCNQ1 counter-target activity of KCNQ2 potentiators; shares compounds with KCNQ2 pot; CHO KCNQ1 stable, FluxOR thallium flux fluorescence; beyond 3SD, as % of vehicle-control signal; activation over 3SD threshold, % at 10 µM; 1,200 tested, 28% active;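 active = fluorescence ratio rise of at least 3 SD of vehicle wells above their mean, in both replicate wells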
KCNQ2 pot conf: confirmation of rat KCNQ2 potassium channel potentiators; CHO-KCNQ2 cells, FluxOR thallium flux fluorescence; AID 2287; 1,200 tested, 68% active; potentiation, less the hit threshold, % at 10 µM; shares compounds with KCNQ2 pot;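 active = fluorescence ratio rising 3 SD or more over the vehicle control mean in both replicates, plus primary screen hit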;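 also: peak minus minimum thallium fluorescence divided by baseline after K/Tl stimulus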
Kir21 spec: selectivity of KCNQ2 potentiators: effect on mouse Kir2.1; shares compounds with KCNQ2 pot; HEK293 Kir2.1, FluxOR thallium flux fluorescence; activity over 3SD threshold, % at 10 µM; 1,200 tested, 2% active; AID 2345;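 active = fluorescence ratio rise of at least 3 SD above the vehicle-control mean, seen in both replicates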
KCNQ2 W236L MoA: potentiates the retigabine-insensitive rat KCNQ2 W236L mutant channel; shares compounds with KCNQ2 pot; CHO KCNQ2-W236L, automated patch clamp current; current increase over 3SD of negative controls (%), active compounds read high, % at 25 µM; 940 tested, 10% active; AID 2558;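 active = current increase at least 3 SD of the untreated controls above them in both duplicate recordings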
Target sequence (O88943 whole entry W236L, looked up): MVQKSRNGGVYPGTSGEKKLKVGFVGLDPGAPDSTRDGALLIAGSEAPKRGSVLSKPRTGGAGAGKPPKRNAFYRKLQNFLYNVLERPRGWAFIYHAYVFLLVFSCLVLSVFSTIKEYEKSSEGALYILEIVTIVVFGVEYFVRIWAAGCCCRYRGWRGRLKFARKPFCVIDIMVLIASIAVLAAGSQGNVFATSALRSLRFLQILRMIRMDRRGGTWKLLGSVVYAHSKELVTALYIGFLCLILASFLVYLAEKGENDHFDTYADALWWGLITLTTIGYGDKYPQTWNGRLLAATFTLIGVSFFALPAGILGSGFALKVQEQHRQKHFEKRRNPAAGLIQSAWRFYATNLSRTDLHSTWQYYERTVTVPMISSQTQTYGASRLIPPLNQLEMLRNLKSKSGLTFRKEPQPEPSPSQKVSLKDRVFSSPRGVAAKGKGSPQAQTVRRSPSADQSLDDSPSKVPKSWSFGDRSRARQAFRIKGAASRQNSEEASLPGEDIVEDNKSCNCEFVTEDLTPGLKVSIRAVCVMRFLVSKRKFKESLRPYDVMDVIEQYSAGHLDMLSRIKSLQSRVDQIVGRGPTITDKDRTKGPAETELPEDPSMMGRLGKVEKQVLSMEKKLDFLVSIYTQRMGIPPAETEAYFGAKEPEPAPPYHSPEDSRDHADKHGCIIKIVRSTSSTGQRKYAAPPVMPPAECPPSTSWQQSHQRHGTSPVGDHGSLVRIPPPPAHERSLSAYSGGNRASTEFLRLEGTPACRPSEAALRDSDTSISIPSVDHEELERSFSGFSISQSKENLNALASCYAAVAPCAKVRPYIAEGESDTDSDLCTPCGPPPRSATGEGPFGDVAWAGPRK
Of the large screens only hits and unclear results are named; the others gave an inactive call (follow-up assays come after a bar, where shown).

COCCNC(=S)N(C)C1(c2ccccc2Cl)CCCCC1=O (configuration not stated)	none (no result: KCNQ2 pot)
Cc1ccc(SCCNC(=S)Nc2cc(C)cc(C)c2)cc1	none (no result: KCNQ2 pot)
Cc1nn(-c2ccccc2)c(Cl)c1/C=N/NC(=O)c1[nH]ncc1Br	none
Cc1ccc(CN2CCN(/N=C/c3cccn3C)CC2)c(C)c1	none (no result: KCNQ2 pot)
COc1ncnc(-c2ccccc2)c1-c1ccccc1	none (no result: KCNQ2 pot)
Cc1ccc(C(=O)NCC(=O)N/N=C/c2cccs2)cc1C	none
CCOC(=O)CSC1=C(C#N)C(c2ccc(F)cc2)C(C(C)=O)=C(C)N1 (configuration not stated)	KCNQ2 pot 8.06 | Kir21 confirm inactive | HEK293 ctr inactive | CHO-K1 ctr 13.6 | KCNQ1 sel pot inactive | KCNQ2 pot conf 4.6 | Kir21 spec inactive | KCNQ2 W236L MoA inactive
COc1cc(NC(=O)c2ccccc2)c(OC)cc1Cl	none (no result: KCNQ2 pot)
COc1cccc(NC(=O)NCCc2ccc(Cl)cc2)c1	none (no result: KCNQ2 pot)
Fc1ccc(-c2cc(C(F)(F)F)nc(-n3cccn3)n2)cc1	none (no result: KCNQ2 pot)
COc1ccc(-c2cc(-c3ccco3)[nH]c(=O)c2C#N)cc1OC	none
Cc1cc(NC(=O)COC(=O)C2CCN(S(=O)(=O)c3ccccc3)CC2)c([N+](=O)[O-])cc1C	none (no result: KCNQ2 pot)
CCOC(=O)c1ccc(NC(=S)NNC(=O)c2cc(-c3cccnc3)nc3ccccc23)cc1	none (no result: KCNQ2 pot)
C=CCn1c(SCC(=O)Nc2ccc(C(=O)O)cc2)nnc1-c1cccnc1	none (no result: KCNQ2 pot)
C=CCNCC(O)COc1ccc(C(C)=O)cc1OC (configuration not stated)	none
O=C(Cn1c2c(c(-c3ccccc3)cc1=O)CCCC2)N1CCCCCC1	KCNQ2 pot 8.4 | Kir21 confirm inactive | HEK293 ctr inactive | CHO-K1 ctr 34 | KCNQ1 sel pot 19 | KCNQ2 pot conf 12 | Kir21 spec inactive | KCNQ2 W236L MoA inactive
Cc1ccccc1C(=O)N1CCN(C(c2ccccc2)c2ccccc2)CC1	none (no result: KCNQ2 pot)
COc1cc(NS(=O)(=O)c2ccc(Nc3nc(-c4ccccc4)cs3)cc2)nc(OC)n1	none | Kir21 confirm inactive | HEK293 ctr inactive
O=C(Cc1ccc(Cl)cc1)NNc1c(F)c(F)cc(F)c1F	none
CCN(CCNCC(O)COc1ccccc1C(C)C)c1cccc(C)c1 (configuration not stated)	none (no result: KCNQ2 pot) | Kir21 confirm 33% | HEK293 ctr inactive
CCCC(=O)OCCNc1cc(Sc2nccn2C)c2nonc2c1[N+](=O)[O-]	none (no result: KCNQ2 pot) | Kir21 confirm 70% | HEK293 ctr inactive
COC(=O)CN(c1ccccc1)S(=O)(=O)c1ccc(F)cc1	none
Cc1[nH]n(-c2ccccc2)c(=O)c1CCO	none
COCCN(C(=S)Nc1cccc(C)c1)C(C)c1cccnc1 (configuration not stated)	none
CCc1cc2c(CN(C)Cc3ccccc3F)cc(=O)oc2cc1O	none (no result: KCNQ2 pot) | Kir21 confirm inactive | HEK293 ctr inactive
CN(c1ccc(F)cc1)S(=O)(=O)c1ccc(Cl)c(C(=O)OCC(=O)NCc2ccco2)c1	KCNQ2 pot 8.81 | Kir21 confirm inactive | HEK293 ctr inactive | CHO-K1 ctr 15.2 | KCNQ1 sel pot inactive | KCNQ2 pot conf 24.0 | Kir21 spec inactive | KCNQ2 W236L MoA inactive
Cc1ccc(NC(=O)CC(O)(C(F)(F)F)C(F)(F)F)cc1	KCNQ2 pot 9.65 | Kir21 confirm inactive | HEK293 ctr inactive | CHO-K1 ctr inactive | KCNQ1 sel pot inactive | KCNQ2 pot conf 35.8 | Kir21 spec inactive | KCNQ2 W236L MoA 3.0%
O=C(COc1ccc(Br)cc1Cl)NC1CCN(Cc2ccccc2)CC1	none (no result: KCNQ2 pot) | Kir21 confirm 21% | HEK293 ctr inactive
CCCN(Cc1ccccc1)C(=S)NC(=O)c1ccccc1[N+](=O)[O-]	KCNQ2 pot 13 | Kir21 confirm inactive | HEK293 ctr 450% | CHO-K1 ctr 5.8 | KCNQ1 sel pot inactive | KCNQ2 pot conf 60 | Kir21 spec inactive | KCNQ2 W236L MoA inactive
CN(C(=O)c1cccc(COc2ccc(Cl)cc2Cl)c1)c1ccccc1	none (no result: KCNQ2 pot) | Kir21 confirm inactive | HEK293 ctr inactive
CCCn1nc(NC(=O)CC(C)C)c2cc3cccc(C)c3nc21	KCNQ2 pot 5.35 | Kir21 confirm inactive | HEK293 ctr inactive | CHO-K1 ctr inactive | KCNQ1 sel pot inactive | KCNQ2 pot conf inactive | Kir21 spec inactive
COC(=O)/C=C1\OC(c2ccccc2)=CC1=O	KCNQ2 block -13 | Kir21 confirm 54% | HEK293 ctr 66%
Cc1cc(C)n2nc(C(=O)OCC(=O)N(C)CC(=O)Nc3ccccc3Cl)nc2n1	none
COCCCNCCCCOc1c(Cl)cc(C)cc1Br	none (no result: KCNQ2 pot) | Kir21 confirm 43.5% | HEK293 ctr inactive
CC(O)CNCCCOc1ccc(Cl)cc1C(C)(C)C (configuration not stated)	none (no result: KCNQ2 pot) | Kir21 confirm 32% | HEK293 ctr inactive
O=C(/C=C/c1cccc(Br)c1)NC1CCN(Cc2ccccc2)CC1	none (no result: KCNQ2 pot) | Kir21 confirm 39% | HEK293 ctr inactive
COc1cc(CNCCCCO)ccc1OCc1ccccc1F	none
COc1ccc(S(=O)(=O)N2CCCOC2CNC(=O)C(=O)NCCc2ccco2)cc1C (configuration not stated)	none (no result: KCNQ2 pot)
CN1CCN(NC(=O)CSc2ccc(Cl)cc2Cl)CC1	none (no result: KCNQ2 pot)
O=C(CSCc1c(F)cccc1Cl)NCCSCc1ccco1	none (no result: KCNQ2 pot)
COc1ccc(NC(=O)c2cc(C)nc3ccccc23)c(OC)c1	none (no result: KCNQ2 pot)
O=C(NC(=S)Nc1ccccc1Br)c1ccco1	KCNQ2 pot 9.5 | Kir21 confirm inactive | HEK293 ctr 181% | CHO-K1 ctr 4.9 | KCNQ1 sel pot 91 | KCNQ2 pot conf 19 | Kir21 spec inactive | KCNQ2 W236L MoA inactive
Oc1ccc2ccccc2c1C=Nc1ccccc1Br	none (no result: KCNQ2 pot)
Cc1nn(C)cc1C(=O)Nc1cc(Oc2ccc(Cl)cc2)cc([N+](=O)[O-])c1	none (no result: KCNQ2 pot)
CN(C)CCCN1c2ccccc2CCc2ccc(Cl)cc21	none (no result: KCNQ2 pot) | Kir21 confirm 41% | HEK293 ctr inactive
N/C(=N\OC(=O)CCCc1ccccc1)c1ccccc1Cl	none
